Inconclusive results are not listed. Where a call stands in place of a potency, no number is given. Calls of active or inactive are those of the source. The call rests on the fitted dose curve; in most records, active means well fitted cell-killing curve with a large enough effect; inconclusive means small, poorly fitted or top-dose-only effect, or effect the other way; inactive means flat fitted curve, though single readings scatter.

Among the data in PubChem BioAssay (NCATS) are Potency and activity change, negative = cytotoxicity values, retold here.
Potency means the concentration at half of the fitted maximal effect.

This assay deals with OV90. Briefly: Primary qHTS to identify gynecologic anti-cancer compounds using libraries of approved drugs and bioactive compounds (AID 1345084). Further: nearly all actives have a fitted effect of over 55% in size. The conditions noted are these: Gynecologic cancer cell panel viability, ATPlite luminescence, 48 h; series mostly up to 57.5 µM. In short, it runs like this:
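Cells, 1,000 per well, plated 16 h, then exposed 48 h at 37 C to compounds. Viability by ATPlite luminescence after 15 min at room temperature.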
On the technique in general: qHTS replaces the single test concentration by a dilution series.
Turning to `C[C@@H]1C[C@H](C)CN(CCC(=O)Nc2ccc(Br)cc2)C1`, the Potency result is “inactive”. Regarding `O=[N+]([O-])c1cn2c(n1)OC[C@@H](OCc1ccc(-c3ccc(OC(F)(F)F)cc3)nc1)C2`, the Potency entry is “inactive”. For the compound `C=C1CCC2[C@](C)(CCC[C@@]2(C)C=O)[C@H]1CC/C(C)=C/CO` (stereo not given in full), the Potency result was “inactive”. For `COc1ccc(CCc2nc3cc(-c4c(C)noc4C)ccc3n2CC(C)N2CCOCC2)cc1Cl` (stereo not given), the Potency result is “inactive”. As for `O=C(NCC(=O)N1CCCC1)Nc1ccc2cnccc2c1`, the Potency result is “inactive”. Consider `C=C(C)C(=O)O[C@H]1[C@H]2C(=C)C(=O)O[C@@H]2/C=C(\CO)CC/C=C(/C=O)[C@@H]1O`, for which the Potency result was “inactive”. With `COc1c(C)cc(NC(=O)c2nn(Cc3ccc(F)cc3)c3c2CN(C(=O)c2ccc[nH]2)C[C@]3(C)C(N)=O)cc1C`, the activity change, negative = cytotoxicity is 16.4% [at 11.6 µM] (inactive). Turning to `Cc1[nH]c2ccccc2c1CCNCc1ccc(/C=C/C(=O)NO)cc1`, the Potency is 1000 nM (active). On to `O=C(NC1CCC1)c1ccc(C#Cc2cccc(F)c2)nc1`, for which the Potency result is “inactive”. Consider `COc1ccc(NC(=O)C2C[C@H](C)CC[C@H]2C(C)C)cc1` (stereo not given in full), for which the Potency result was “inactive”. The same measure, in the same setting: under `COc1cc(OC)c2c(=O)[nH]c(-c3cc(C)c(OCCO)c(C)c3)nc2c1` stands “inactive”; under `CC1(C=O)CCCC2(C)C1CCC13CC(CO)C(CCC12)C3` (stereo not given), “inactive”.

Take `COc1c2c(nc3occc13)C(CC=C(C)C)(OC)C(O)CC2` (stereo not given): the Potency entry is “inactive”.

Consider `Cn1ncnc1[C@@H]1c2n[nH]c(=O)c3cc(F)cc(c23)N[C@H]1c1ccc(F)cc1`, for which the Potency result is “inactive”. The same measure, in the same setting: as for `O=C(O)c1cccc(-c2ccc(-c3cn(C(=O)N4CCCCC4Cc4ccccc4)nn3)cc2)c1` (stereo not given), the entry is “inactive”.
